Data on eleven compounds can be found in the supplement of paper PMC9801561.

Assay [1] concerns Escherichia coli Nissle 1917. The experiment in a line: area under OmniLog respiration curve over 48 h (OmniLog units x h); higher = more growth / nutrient utilisation; extreme values may be limits of the assay. Conditions: incubation: 48 h, 37 °C.
The test system of assay [2] is Escherichia coli Nissle 1917. Nature of the assay: DuctApe activity index of respiration/growth curve (0 no growth to 9 maximum) (index 0-9); higher = more growth / nutrient utilisation, active = 3 or more; extreme values may be limits of the assay. Particulars: incubation: 48 h, 37 °C.
Setting [3] is: nutrient role: C-Source, carbohydrate.
[4] abbreviates: nutrient role: sole nitrogen source (pyruvate carbon).
The mark [5] stands for this setting: nutrient role: sole sulfur source (pyruvate carbon).
Setting [6] is: nutrient role: C-Source, carboxylic acid.
Where [7] appears, read: nutrient role: sole phosphorus source (pyruvate carbon).

± gives the standard deviation of the averaged measurements.
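For DuctApe activity index of respiration/growth curve (0 no growth to 9 maximum) in this document: biolog PM4 phosphorus and sulfur plates, tetrazolium violet dye reduction read in the OmniLog every 15 min, kinetic curves scored by DuctApe, each plate run in triplicate.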

As for `CO[C@@H]1O[C@H](CO)[C@@H](O)[C@H](O)[C@H]1O` [b-Methyl-D-Glucoside], in assay [1] (setting [3]), the “area under OmniLog respiration curve” value was determined as 6700 ± 470. Besides, the DuctApe activity index in assay [2] (setting [3]) is 7.33 (active).

On to `NC(=O)NCCC[C@H](N)C(=O)O` [L-Citrulline], for which the “area under OmniLog respiration curve” value in assay [1] (setting [4]) worked out at 1240 ± 540. Further, the DuctApe activity index in assay [2] (setting [4]) is 2.33 (inactive).

For the compound `CC(=O)N[C@@H](CS)C(=O)O` [N-Acetyl-L-Cysteine], the “area under OmniLog respiration curve” value in assay [1] (setting [5]) amounted to 55.4 ± 54. Moreover, the DuctApe activity index in assay [2] (setting [5]) was 0.333 (inactive).

With `COC(=O)[C@@H](C)O` [D-Lactic acid Methyl Ester], in assay [1] (nutrient role: C-Source, ester), the “area under OmniLog respiration curve” value was found to be 7990 ± 370. The DuctApe activity index in assay [2] (nutrient role: C-Source, ester) is 8 (active).

Take `O=C(O)[C@H](O)[C@@H](O)[C@H](O)[C@H](O)CO` [D-Gluconic acid]: the “area under OmniLog respiration curve” value in assay [1] (setting [6]) came out at 10300 ± 700. In addition, in assay [2] (setting [6]), the DuctApe activity index was 9 (active).

For `NC(Cc1ccc(OP(=O)(O)O)cc1)C(=O)O` (stereo in doubt) [O-Phospho-D-Tyrosine], the “area under OmniLog respiration curve” value in assay [1] (setting [7]) stood at 9640 ± 360. Besides, the DuctApe activity index in assay [2] (setting [7]) is 9 (active).

Regarding `O=CC(=O)O` [Glyoxylic acid], the “area under OmniLog respiration curve” value in assay [1] (setting [6]) is 5490 ± 480. The DuctApe activity index in assay [2] (setting [6]) was 7 (active).

On to `O=P(O)(O)O[C@H]1[C@H](OP(=O)(O)O)[C@@H](OP(=O)(O)O)[C@H](OP(=O)(O)O)[C@@H](OP(=O)(O)O)[C@H]1OP(=O)(O)O` [Inositol Hexaphosphate], for which the “area under OmniLog respiration curve” value in assay [1] (setting [7]) worked out at 8630 ± 520. Moreover, the DuctApe activity index in assay [2] (setting [7]) is 8.67 (active).

On to `OC[C@H]1O[C@@H](O[C@@H]2[C@@H](CO)OC(O)(CO)[C@H]2O)[C@H](O)[C@@H](O)[C@H]1O` (mixture of isomers) [Lactulose], for which the “area under OmniLog respiration curve” value in assay [1] (setting [3]) was 8170 ± 840. Also, the DuctApe activity index in assay [2] (setting [3]) is 8 (active).

For `Cc1cn([C@H]2C[C@H](O)[C@@H](COP(=O)(O)O)O2)c(=O)[nH]c1=O` [Thymidine 5`-Monophosphate], the “area under OmniLog respiration curve” value in assay [1] (setting [7]) is 8850 ± 380. Moreover, the DuctApe activity index in assay [2] (setting [7]) was 8.67 (active).

With `O=P(O)(O)OC(CO)CO` [b-Glycerol Phosphate], in assay [1] (setting [7]), the “area under OmniLog respiration curve” value worked out at 8820 ± 470. Moreover, in assay [2] (setting [7]), the DuctApe activity index is 8.67 (active).
